# Source: PubChem BioAssay (EPA / NIEHS)
# “And” between values parts separate entries of the source, which are not always exact repeats. Equal values may be shown once. Results filed as inconclusive are left out. Some structures have more than one record in an assay (separate samples or runs), and their calls can disagree. The source made the active and inactive calls. Rule for the calls, unless noted: active = hit-call score of the fitted dose curve at least 0.9, where 1 is the maximum; inconclusive = response in the unintended direction; inactive = score below 0.9.
# What was measured:
# [1] = biological target: human Dopamine Transporter (DAT), SLC6A3 (gene 6531) (UniProt Q01959); assay: NVS_TR_hDAT: NovaScreen (NVS) Transporter Assay for human Dopamine Transporter (DAT) (AID 2283374);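 note: activity means loss of bound radioligand signal relative to DMSO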
# human Dopamine Transporter (DAT), SLC6A3 (gene 6531), sequence (Q01959 whole entry, looked up): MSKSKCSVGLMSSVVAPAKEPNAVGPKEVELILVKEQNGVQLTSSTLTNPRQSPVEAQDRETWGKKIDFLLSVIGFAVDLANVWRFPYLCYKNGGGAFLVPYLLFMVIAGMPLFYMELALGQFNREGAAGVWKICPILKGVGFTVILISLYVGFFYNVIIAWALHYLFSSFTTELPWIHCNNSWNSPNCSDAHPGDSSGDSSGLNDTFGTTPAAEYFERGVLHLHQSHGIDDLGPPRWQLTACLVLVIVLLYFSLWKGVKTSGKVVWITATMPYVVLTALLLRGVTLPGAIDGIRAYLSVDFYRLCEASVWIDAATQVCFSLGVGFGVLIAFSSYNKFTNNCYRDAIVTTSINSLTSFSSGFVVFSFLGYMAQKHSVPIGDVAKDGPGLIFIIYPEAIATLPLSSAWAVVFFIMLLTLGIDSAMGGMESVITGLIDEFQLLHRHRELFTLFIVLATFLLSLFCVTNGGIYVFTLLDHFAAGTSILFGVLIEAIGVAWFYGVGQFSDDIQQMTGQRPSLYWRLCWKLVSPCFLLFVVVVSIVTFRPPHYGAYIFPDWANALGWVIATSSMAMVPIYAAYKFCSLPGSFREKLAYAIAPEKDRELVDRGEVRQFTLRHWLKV
# Outline: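 hDAT membranes + tritiated/iodinated radioligand, competitive displacement; 1 h; filter scintillation readout. Single conc 25 uM (duplicate), then conc-response for actives. DMSO = negative control.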
# [2] = biological target: human Norepinephrine Transporter (NET), SLC6A2 (gene 6530) (UniProt P23975); assay: NVS_TR_hNET: NovaScreen (NVS) Transporter Assay for human Norepinephrine Transporter (NET) (AID 2283377);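 note: cell-free membrane protein extracted from CHO cells expressing human NET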;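 for AC50: displacement of radioligand from human NET seen as loss of scintillation signal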
# human Norepinephrine Transporter (NET), SLC6A2 (gene 6530), sequence (P23975 whole entry, looked up): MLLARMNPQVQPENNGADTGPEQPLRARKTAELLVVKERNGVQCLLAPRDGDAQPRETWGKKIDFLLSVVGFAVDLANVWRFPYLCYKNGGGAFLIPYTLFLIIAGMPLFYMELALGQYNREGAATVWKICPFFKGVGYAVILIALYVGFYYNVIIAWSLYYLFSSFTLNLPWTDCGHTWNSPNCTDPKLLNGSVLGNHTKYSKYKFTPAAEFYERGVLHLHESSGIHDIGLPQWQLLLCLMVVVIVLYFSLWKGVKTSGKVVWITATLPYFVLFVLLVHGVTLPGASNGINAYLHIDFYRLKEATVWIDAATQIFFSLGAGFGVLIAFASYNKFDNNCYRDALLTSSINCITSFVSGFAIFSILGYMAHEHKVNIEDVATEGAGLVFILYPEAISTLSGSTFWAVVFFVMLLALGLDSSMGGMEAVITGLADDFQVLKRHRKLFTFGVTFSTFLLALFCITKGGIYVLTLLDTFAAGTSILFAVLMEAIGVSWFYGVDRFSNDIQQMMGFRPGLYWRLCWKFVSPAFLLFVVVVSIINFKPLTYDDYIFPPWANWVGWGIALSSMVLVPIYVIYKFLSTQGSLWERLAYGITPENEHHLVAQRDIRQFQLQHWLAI
# Outline: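 CHO cell extracts expressing the transporter; tritiated or iodinated tracer displaced competitively; filtration plus scintillation readout at 1 h. Single-point duplicates at 25 uM, concentration series for follow-up; activity = signal drop relative to DMSO.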
# [3] = biological target: Estrogen receptor (Homo sapiens) (UniProt P03372); assay: OT_ERa_GFPERaERE_0480: Odyssey Thera (OT) 8-hour HeLa Transcription Induction Assay for Estrogen Receptor (AID 2283381; active = hit-call score of the fitted dose curve at least 0.9, where 1 is the maximum; inactive = score below 0.9)
# Estrogen receptor (Homo sapiens), sequence (P03372 whole entry, looked up): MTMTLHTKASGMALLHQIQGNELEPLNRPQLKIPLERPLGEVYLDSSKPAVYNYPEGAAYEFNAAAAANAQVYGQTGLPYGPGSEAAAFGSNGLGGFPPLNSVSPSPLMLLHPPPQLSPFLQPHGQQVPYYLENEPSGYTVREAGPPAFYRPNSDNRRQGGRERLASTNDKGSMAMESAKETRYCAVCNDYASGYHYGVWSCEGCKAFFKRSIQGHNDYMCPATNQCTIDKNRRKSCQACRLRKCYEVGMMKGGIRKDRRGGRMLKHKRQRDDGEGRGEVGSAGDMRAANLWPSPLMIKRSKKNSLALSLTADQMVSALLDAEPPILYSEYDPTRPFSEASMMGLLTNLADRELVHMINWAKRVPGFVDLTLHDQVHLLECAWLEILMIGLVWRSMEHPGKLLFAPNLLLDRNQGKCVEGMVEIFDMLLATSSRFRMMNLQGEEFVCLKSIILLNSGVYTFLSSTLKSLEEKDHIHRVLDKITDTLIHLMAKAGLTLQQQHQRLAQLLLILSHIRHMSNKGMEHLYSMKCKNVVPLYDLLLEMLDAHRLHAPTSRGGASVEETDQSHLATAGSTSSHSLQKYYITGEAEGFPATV
# Outline: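 An 8 h HeLa transcription-induction format with a GFP reporter under ERE control, read by fluorescence microscopy; single endpoint fitted positively with DMSO as baseline.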
# [4] = biological target: Estrogen receptor (Homo sapiens) (UniProt P03372); assay: OT_ERa_GFPERaERE_0120: Odyssey Thera (OT) 2-hour HeLa Transcription Induction Assay for Estrogen Receptor (AID 2283382)
# Outline: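 Two-hour compound treatment of HeLa cells preceded microscopy imaging of an inducible fluorescent reporter. Image-based quantification gave one endpoint, analysed for signal increase relative to DMSO controls.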
# [5] = biological target: mouse Estrogen Receptor alpha (Era), Esr1 (gene 13982) (UniProt P19785); assay: NVS_NR_mERa: NovaScreen (NVS) Nuclear Receptor Binding Assay for mouse Estrogen Receptor alpha (Era) (AID 2283378);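 note: hit means loss of bound radioligand signal relative to DMSO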
# mouse Estrogen Receptor alpha (Era), Esr1 (gene 13982), sequence (P19785 whole entry, looked up): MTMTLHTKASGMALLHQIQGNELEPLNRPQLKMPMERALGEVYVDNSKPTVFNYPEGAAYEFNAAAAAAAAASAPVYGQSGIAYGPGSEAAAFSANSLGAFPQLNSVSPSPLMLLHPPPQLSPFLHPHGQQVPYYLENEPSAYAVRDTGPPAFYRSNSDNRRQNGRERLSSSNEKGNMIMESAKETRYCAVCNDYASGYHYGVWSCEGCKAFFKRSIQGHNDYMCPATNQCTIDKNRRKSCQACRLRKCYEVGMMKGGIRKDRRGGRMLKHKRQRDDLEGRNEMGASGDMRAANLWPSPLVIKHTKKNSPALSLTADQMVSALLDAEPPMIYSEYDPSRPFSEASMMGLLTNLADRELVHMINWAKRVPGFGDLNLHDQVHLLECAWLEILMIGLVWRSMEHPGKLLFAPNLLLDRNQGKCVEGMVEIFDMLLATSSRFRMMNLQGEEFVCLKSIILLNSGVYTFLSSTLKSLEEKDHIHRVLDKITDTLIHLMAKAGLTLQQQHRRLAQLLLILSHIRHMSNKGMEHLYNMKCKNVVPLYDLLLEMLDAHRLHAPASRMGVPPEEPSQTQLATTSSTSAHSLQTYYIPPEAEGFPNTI
# Outline: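 Filter scintillation counts of bound radioligand, measured 18 h post-dose, gave the readout; decreased signal relative to DMSO controls indicated displacement from mouse Era. Primary screen ran in duplicate at 25 uM; active chemicals were retested across concentrations.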
# [6] = biological target: Estrogen receptor beta (Homo sapiens) (UniProt Q92731); assay: OT_ER_ERbERb_1440: Odyssey Thera (OT) 24-hour HEK293T Protein-Complementation Assay for Estrogen Receptor-beta/-beta Homodimer (AID 2283380);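 note: scored as signal increase over DMSO baseline for both agonists and antagonists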
# Estrogen receptor beta (Homo sapiens), sequence (Q92731 whole entry, looked up, the tested form may be a part): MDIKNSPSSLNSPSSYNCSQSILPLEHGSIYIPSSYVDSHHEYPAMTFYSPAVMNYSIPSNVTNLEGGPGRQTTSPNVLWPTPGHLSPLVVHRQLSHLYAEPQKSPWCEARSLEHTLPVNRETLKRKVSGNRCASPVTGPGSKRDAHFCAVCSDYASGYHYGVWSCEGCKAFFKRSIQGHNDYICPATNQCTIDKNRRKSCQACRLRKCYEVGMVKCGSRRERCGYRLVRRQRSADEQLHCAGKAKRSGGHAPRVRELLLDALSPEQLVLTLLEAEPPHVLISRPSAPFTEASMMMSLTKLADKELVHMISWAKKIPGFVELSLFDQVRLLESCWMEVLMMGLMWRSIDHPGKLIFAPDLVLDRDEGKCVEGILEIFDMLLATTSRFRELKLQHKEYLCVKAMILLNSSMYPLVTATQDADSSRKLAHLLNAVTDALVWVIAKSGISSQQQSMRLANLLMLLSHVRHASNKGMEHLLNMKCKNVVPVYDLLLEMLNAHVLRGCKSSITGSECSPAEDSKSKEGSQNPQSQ
# Outline: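 HEK293T cells stably expressing ER beta LBD (aa 310-547) homodimer fragment-complementation reporter, dosed 24 h. Cells formaldehyde-fixed, Draq5-stained; gain in nuclear (agonist) or nuclear plus cytoplasmic (antagonist) fluorescence versus DMSO read by laser scanning cytometry.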
# [7] = biological target: Norway rat Vesicular Monoamine Transporter (VMAT2), neurotransmitter transporter, Slc18a2 (gene 25549) (UniProt Q01827); assay: NVS_TR_rVMAT2: NovaScreen (NVS) Transporter Assay for Norway rat Vesicular Monoamine Transporter (VMAT2), neurotransmitter transporter (AID 2283376);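 note: actives lower the bound radioligand signal below the DMSO level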
# Norway rat Vesicular Monoamine Transporter (VMAT2), neurotransmitter transporter, Slc18a2 (gene 25549), sequence (Q01827 whole entry, looked up): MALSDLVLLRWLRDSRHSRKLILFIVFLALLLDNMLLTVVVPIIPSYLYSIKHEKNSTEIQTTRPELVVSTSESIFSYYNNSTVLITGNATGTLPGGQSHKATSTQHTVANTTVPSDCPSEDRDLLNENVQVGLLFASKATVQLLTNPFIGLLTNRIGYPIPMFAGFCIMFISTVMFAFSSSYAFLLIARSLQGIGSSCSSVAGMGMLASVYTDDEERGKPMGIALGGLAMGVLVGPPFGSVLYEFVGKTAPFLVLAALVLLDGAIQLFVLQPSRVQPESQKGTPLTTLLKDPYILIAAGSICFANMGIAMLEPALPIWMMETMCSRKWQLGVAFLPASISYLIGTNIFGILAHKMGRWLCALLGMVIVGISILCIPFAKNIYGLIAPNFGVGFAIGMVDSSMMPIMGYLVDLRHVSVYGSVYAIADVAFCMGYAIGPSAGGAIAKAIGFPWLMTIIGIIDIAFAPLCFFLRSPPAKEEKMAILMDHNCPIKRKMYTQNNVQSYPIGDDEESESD
# Outline: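 Filter-based scintillation counting of radioligand bound to rat forebrain-derived VMAT2 protein, cell-free, 1 h post-dose. Signal loss relative to DMSO control scored; single-concentration duplicate screen (25 uM) followed by concentration-response testing of actives.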
# [8] = biological target: Agonist Androgen Response Element (ARE), AR (gene 367) (UniProt P10275); assay: OT_AR_ARELUC_AG_1440: Odyssey Thera (OT) 24-hour CHO-K1 Luciferase Assay for Agonist Androgen Response Element (ARE) (AID 2283379)
# Agonist Androgen Response Element (ARE), AR (gene 367), sequence (P10275 whole entry, looked up): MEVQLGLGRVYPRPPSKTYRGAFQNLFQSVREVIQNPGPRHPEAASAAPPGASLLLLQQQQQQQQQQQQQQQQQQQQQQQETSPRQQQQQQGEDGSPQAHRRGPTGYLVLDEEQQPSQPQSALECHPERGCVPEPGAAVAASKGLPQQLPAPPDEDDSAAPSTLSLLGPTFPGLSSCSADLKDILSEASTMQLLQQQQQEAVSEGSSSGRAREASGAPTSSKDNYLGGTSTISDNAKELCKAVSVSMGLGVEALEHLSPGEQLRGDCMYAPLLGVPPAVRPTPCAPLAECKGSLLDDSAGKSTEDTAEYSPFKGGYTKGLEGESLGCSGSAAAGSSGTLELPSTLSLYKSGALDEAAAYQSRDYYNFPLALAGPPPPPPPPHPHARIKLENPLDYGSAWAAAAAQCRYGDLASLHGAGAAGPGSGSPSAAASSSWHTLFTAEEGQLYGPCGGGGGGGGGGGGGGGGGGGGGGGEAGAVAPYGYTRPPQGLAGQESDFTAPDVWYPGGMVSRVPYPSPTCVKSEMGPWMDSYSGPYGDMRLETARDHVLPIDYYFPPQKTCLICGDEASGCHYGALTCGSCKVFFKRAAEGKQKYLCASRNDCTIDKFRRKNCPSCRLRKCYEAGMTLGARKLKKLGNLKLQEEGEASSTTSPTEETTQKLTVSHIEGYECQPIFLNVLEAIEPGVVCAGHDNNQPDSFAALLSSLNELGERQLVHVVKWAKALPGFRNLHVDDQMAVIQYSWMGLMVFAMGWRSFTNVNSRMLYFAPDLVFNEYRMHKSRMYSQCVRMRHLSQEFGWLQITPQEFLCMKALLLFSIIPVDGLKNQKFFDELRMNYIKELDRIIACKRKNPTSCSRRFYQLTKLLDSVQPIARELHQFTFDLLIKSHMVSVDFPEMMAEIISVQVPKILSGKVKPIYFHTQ
# Outline: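 Gain-of-signal reporter endpoint: cells (CHO-K1, hamster) are treated 24 h, luciferin/ATP reagent added, and luminescence compared with DMSO baseline.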
# [9] = biological target: rat Serotonin Transporter (SERT), Slc6a4 (gene 25553) (UniProt P31652); assay: NVS_TR_rSERT: NovaScreen (NVS) Transporter Assay for rat Serotonin Transporter (SERT) (AID 2283375)
# rat Serotonin Transporter (SERT), Slc6a4 (gene 25553), sequence (P31652 whole entry, looked up): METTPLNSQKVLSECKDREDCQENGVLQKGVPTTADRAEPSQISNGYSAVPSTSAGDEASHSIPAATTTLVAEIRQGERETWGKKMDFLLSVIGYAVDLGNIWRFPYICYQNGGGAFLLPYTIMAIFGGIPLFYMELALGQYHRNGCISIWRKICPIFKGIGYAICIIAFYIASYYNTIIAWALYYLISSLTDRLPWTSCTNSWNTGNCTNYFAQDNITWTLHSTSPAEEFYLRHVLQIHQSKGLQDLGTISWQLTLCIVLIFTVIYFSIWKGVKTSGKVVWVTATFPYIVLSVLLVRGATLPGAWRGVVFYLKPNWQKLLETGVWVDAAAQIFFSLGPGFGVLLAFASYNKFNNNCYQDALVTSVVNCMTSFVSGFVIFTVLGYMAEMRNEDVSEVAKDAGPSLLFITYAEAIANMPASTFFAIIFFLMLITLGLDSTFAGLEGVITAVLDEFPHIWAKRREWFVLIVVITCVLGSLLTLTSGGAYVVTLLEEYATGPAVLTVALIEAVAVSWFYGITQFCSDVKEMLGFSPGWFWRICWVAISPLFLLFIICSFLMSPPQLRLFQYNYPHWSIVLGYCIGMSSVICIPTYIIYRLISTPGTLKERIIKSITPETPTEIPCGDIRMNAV
# Outline: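 Radioligand displacement, filter scintillation readout; rat forebrain membrane prep, 1 h post-dose. Single-conc 25 uM duplicate screen, then concentration-response on actives. Loss of signal vs DMSO baseline.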
smiles,measurement,setting,value
O=[N+]([O-])c1ccc(Cl)c(Cl)c1,outcome,[1],inactive
same,outcome,[2],inactive
same,outcome,[3],inactive
same,outcome,[4],inactive
CCCN(CCC)c1c([N+](=O)[O-])cc(C(C)C)cc1[N+](=O)[O-],outcome,[5],inactive
same,AC50,[6],7.26 µM (active)
same,AC50,[3],12.2 µM (active)
same,outcome,[4],inactive
c1ccc2c(c1)Nc1ccccc1S2,AC50,[2],6.58 µM (active)
same,outcome,[6],inactive
same,outcome,[3],inactive
same,outcome,[4],inactive
Cc1cc(C)c(C(=O)P(=O)(c2ccccc2)c2ccccc2)c(C)c1,AC50,[1],13.6 µM (active)
same,outcome,[2],inactive
Cn1[nH]nnc1=S,outcome,[7],inactive
CC(Cc1ccc(OCC(=O)O)cc1)NCC(O)c1csc(C(F)(F)F)n1 (stereo not drawn),outcome,[7],inactive
same,outcome,[6],inactive
same,outcome,[3],inactive
same,outcome,[4],inactive
CCCCCCCc1ccc(O)cc1,AC50,[1],6.26 µM (active)
same,AC50,[5],4.96 µM (active) and 14.5 µM (active)
same,outcome,[5],inactive
same,outcome,[8],inactive
same,AC50,[6],12.7 µM (active) and 12.5 µM (active) and 12.6 µM (active)
same,outcome,[6],inactive
same,outcome,[3],inactive
same,outcome,[4],inactive
CCC1(c2ccccc2)C(=O)N=C(O)NC1=O (stereo not drawn),outcome,[2],inactive
same,outcome,[6],inactive
same,outcome,[3],inactive
same,outcome,[4],inactive
O=c1ssc(Cl)c1Cl,AC50,[1],14.5 µM (active)
same,AC50,[2],18.3 µM (active)
same,outcome,[3],inactive
same,outcome,[4],inactive
CCNc1nc(Cl)nc(NC(C)(C)C)n1,outcome,[5],inactive
same,outcome,[8],inactive
same,outcome,[6],inactive
same,outcome,[3],inactive
same,outcome,[4],inactive
O=C(O)C(Cl)Cl,outcome,[7],inactive
same,outcome,[3],inactive
same,outcome,[4],inactive
CSC(C)(C)C=NO,outcome,[1],inactive
same,outcome,[3],inactive
same,outcome,[4],inactive
Nc1ccc([N+](=O)[O-])cc1Cl,AC50,[9],44.9 nM (active)
CCCCN(CCCC)SN(C)C(=O)Oc1cccc2c1OC(C)(C)C2,outcome,[5],inactive
same,outcome,[6],inactive
same,outcome,[3],inactive
same,outcome,[4],inactive
ClC1=C(Cl)C2(Cl)C3C(Cl)C(Cl)CC3C1(Cl)C2(Cl)Cl (stereo not drawn),outcome,[5],inactive
same,outcome,[8],inactive
same,outcome,[6],inactive
same,outcome,[3],inactive
same,outcome,[4],inactive
CC(C)(C)c1ccccc1OP(=O)(Oc1ccccc1)Oc1ccccc1,AC50,[1],9.69 µM (active)
CCCCN(CC)C(=O)SCCC,outcome,[5],inactive
same,outcome,[8],inactive
same,outcome,[6],inactive
same,outcome,[3],inactive
same,outcome,[4],inactive
CO/N=C(/C(=O)OC)c1ccccc1COc1ccccc1C,outcome,[5],inactive
same,outcome,[8],inactive
same,AC50,[3],15.7 µM (active)
same,AC50,[4],21.9 µM (active)
N#Cc1c(-c2ccc(Cl)cc2)[nH]c(C(F)(F)F)c1Br,AC50,[2],16.4 µM (active)
Cc1ccc2c(c1N)C(=O)c1ccccc1C2=O,AC50,[2],12.2 µM (active)
c1ccc(OP(Oc2ccccc2)Oc2ccccc2)cc1,outcome,[1],inactive
same,outcome,[5],inactive
same,outcome,[6],inactive
same,outcome,[3],inactive
same,outcome,[4],inactive
CCCCc1ccc(O)cc1,outcome,[5],inactive
same,AC50,[6],19.6 µM (active)
same,outcome,[3],inactive
same,outcome,[4],inactive
O=C(CBr)OCc1ccccc1,outcome,[6],inactive
same,outcome,[3],inactive
same,outcome,[4],inactive
CCOC(=O)c1ccccc1C(=O)OCC,outcome,[3],inactive
same,outcome,[4],inactive
CCOP(=S)(OCC)SCSCC,outcome,[6],inactive
same,outcome,[3],inactive
same,outcome,[4],inactive
CCN(CC)c1ccccc1,outcome,[8],inactive
same,outcome,[6],inactive
same,outcome,[3],inactive
same,outcome,[4],inactive
Cc1ccc([N+](=O)[O-])cc1C,outcome,[6],inactive
same,outcome,[3],inactive
same,outcome,[4],inactive
c1nc[nH]n1,outcome,[5],inactive
same,outcome,[6],inactive
same,outcome,[3],inactive
same,outcome,[4],inactive
CCOc1ccc(C(C)(C)COCc2cccc(Oc3ccccc3)c2)cc1,outcome,[6],inactive
same,outcome,[3],inactive
same,outcome,[4],inactive
CC(Cl)(Cl)C(=O)O,outcome,[5],inactive
same,outcome,[6],inactive
same,outcome,[3],inactive
same,outcome,[4],inactive
CCCCC(CC)COP(=O)(Oc1ccccc1)Oc1ccccc1 (stereo not drawn),outcome,[8],inactive
same,outcome,[6],inactive
same,outcome,[3],inactive
same,outcome,[4],inactive
O=S1(=O)OCC2C(CO1)C1(Cl)C(Cl)=C(Cl)C2(Cl)C1(Cl)Cl (stereo not drawn),outcome,[6],inactive
same,outcome,[3],inactive
same,outcome,[4],inactive
Nc1ccc(Cl)cc1,outcome,[3],inactive
same,outcome,[4],inactive
CCCCOCCOP(=O)(OCCOCCCC)OCCOCCCC,outcome,[6],inactive
same,outcome,[3],inactive
same,outcome,[4],inactive
CCCCC(CC)COC(=O)c1c(Br)c(Br)c(Br)c(Br)c1C(=O)OCC(CC)CCCC (stereo not drawn),outcome,[6],inactive
same,outcome,[3],inactive
same,outcome,[4],inactive
FC(F)(F)c1ccc(Cl)cc1,outcome,[6],inactive
same,outcome,[3],inactive
same,outcome,[4],inactive
CCOS(=O)(=O)OCC,outcome,[6],inactive
same,outcome,[3],inactive
same,outcome,[4],inactive
O=[N+]([O-])c1ccccc1,outcome,[5],inactive
same,outcome,[6],inactive
same,outcome,[3],inactive
same,outcome,[4],inactive
COC(N)=O,outcome,[6],inactive
same,outcome,[3],inactive
same,outcome,[4],inactive
CCCCN(CCCC)N=O,outcome,[6],inactive
same,outcome,[3],inactive
same,outcome,[4],inactive
CCCCc1ccccc1,outcome,[6],inactive
same,outcome,[3],inactive
same,outcome,[4],inactive
c1ccc2c(c1)sc1ccccc12,outcome,[3],inactive
same,outcome,[4],inactive
CC(C)(C)N(NC(=O)c1ccc(Cl)cc1)C(=O)c1ccccc1,outcome,[8],inactive
same,outcome,[6],inactive
same,outcome,[3],inactive
same,outcome,[4],inactive
CN(C)C(=O)Cl,outcome,[3],inactive
same,outcome,[4],inactive
O=NN1CCCC1,AC50,[6],50 µM (active)
same,outcome,[3],inactive
same,outcome,[4],inactive
c1cc2c3c(cccc3c1)CC2,outcome,[8],inactive
same,outcome,[6],inactive
same,outcome,[3],inactive
same,outcome,[4],inactive
COCCOCCO,outcome,[6],inactive
same,outcome,[3],inactive
same,outcome,[4],inactive
CC(C)(C)OOC(C)(C)C,outcome,[6],inactive
same,outcome,[3],inactive
same,outcome,[4],inactive
Cc1ccc(N)cc1N,outcome,[6],inactive
same,outcome,[3],inactive
same,outcome,[4],inactive
ClC(Cl)c1ccccc1,outcome,[3],inactive
same,outcome,[4],inactive
Nc1cc2c3c(c1)C(c1ccccc1)=N[C@@H](NC(=O)c1cccnc1)C(=O)N3CC2,outcome,[6],inactive
same,outcome,[3],inactive
same,outcome,[4],inactive
Cc1ccc(O)cc1C,outcome,[6],inactive
same,outcome,[3],inactive
same,outcome,[4],inactive
ClC(Cl)(Cl)c1ccccc1,outcome,[5],inactive
same,outcome,[6],inactive
same,outcome,[3],inactive
same,outcome,[4],inactive
CCCCOCC1CO1 (stereo not drawn),outcome,[3],inactive
same,outcome,[4],inactive
CCOC(=O)c1ccccc1N,outcome,[6],inactive
same,outcome,[3],inactive
same,outcome,[4],inactive
O=C(O)CF,outcome,[6],inactive
same,outcome,[3],inactive
same,outcome,[4],inactive
O=P1(N(CCCl)CCCl)NCCCO1 (stereo not drawn),outcome,[5],inactive
same,outcome,[6],inactive
same,outcome,[3],inactive
same,outcome,[4],inactive
Cc1cccc(N)c1,outcome,[3],inactive
same,outcome,[4],inactive
[N-]=[N+]=[N-],outcome,[8],inactive
same,outcome,[3],inactive
same,outcome,[4],inactive
O=C(O)C1C(C(=O)O)C2(Cl)C(Cl)=C(Cl)C1(Cl)C2(Cl)Cl (stereo not drawn),outcome,[6],inactive
same,outcome,[3],inactive
same,outcome,[4],inactive
